Source: PubChem BioAssay
A number with no mark means an inactive call. Active and inactive are the calls of the source. Rule as the data show it, unless noted: active = inhibition above about 36%; inactive = the rest.

What was measured:
[1] = tested on: transactivating tegument protein VP16 (Human herpesvirus 1); assay: VP16 transactivation reporter inhibitors, counter-screen for SRC2 inhibitor project, cell-based, luminescence, single concentration (AID 652007); conditions: cell-based VP16 transactivation luciferase reporter, at 8.9 µM, hits give high values
[2] = target: Nuclear receptor coactivator 2 (Homo sapiens) (UniProt Q15596); assay: SRC2 coactivator transcriptional activity inhibitors, confirmation, cell-based, luminescence, HEK293, triplicate (AID 652008;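 active = mean inhibition above 46.5%, the solvent-only control mean plus 3 SD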;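 also: 0% = DMSO-treated cells and 100% = Gossypol at 36 µM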); conditions: HEK293 GAL4-SRC2 luciferase reporter, at 8.9 µM, hits give high values
Nuclear receptor coactivator 2 (Homo sapiens), sequence (Q15596 whole entry, looked up, the tested form may be a part): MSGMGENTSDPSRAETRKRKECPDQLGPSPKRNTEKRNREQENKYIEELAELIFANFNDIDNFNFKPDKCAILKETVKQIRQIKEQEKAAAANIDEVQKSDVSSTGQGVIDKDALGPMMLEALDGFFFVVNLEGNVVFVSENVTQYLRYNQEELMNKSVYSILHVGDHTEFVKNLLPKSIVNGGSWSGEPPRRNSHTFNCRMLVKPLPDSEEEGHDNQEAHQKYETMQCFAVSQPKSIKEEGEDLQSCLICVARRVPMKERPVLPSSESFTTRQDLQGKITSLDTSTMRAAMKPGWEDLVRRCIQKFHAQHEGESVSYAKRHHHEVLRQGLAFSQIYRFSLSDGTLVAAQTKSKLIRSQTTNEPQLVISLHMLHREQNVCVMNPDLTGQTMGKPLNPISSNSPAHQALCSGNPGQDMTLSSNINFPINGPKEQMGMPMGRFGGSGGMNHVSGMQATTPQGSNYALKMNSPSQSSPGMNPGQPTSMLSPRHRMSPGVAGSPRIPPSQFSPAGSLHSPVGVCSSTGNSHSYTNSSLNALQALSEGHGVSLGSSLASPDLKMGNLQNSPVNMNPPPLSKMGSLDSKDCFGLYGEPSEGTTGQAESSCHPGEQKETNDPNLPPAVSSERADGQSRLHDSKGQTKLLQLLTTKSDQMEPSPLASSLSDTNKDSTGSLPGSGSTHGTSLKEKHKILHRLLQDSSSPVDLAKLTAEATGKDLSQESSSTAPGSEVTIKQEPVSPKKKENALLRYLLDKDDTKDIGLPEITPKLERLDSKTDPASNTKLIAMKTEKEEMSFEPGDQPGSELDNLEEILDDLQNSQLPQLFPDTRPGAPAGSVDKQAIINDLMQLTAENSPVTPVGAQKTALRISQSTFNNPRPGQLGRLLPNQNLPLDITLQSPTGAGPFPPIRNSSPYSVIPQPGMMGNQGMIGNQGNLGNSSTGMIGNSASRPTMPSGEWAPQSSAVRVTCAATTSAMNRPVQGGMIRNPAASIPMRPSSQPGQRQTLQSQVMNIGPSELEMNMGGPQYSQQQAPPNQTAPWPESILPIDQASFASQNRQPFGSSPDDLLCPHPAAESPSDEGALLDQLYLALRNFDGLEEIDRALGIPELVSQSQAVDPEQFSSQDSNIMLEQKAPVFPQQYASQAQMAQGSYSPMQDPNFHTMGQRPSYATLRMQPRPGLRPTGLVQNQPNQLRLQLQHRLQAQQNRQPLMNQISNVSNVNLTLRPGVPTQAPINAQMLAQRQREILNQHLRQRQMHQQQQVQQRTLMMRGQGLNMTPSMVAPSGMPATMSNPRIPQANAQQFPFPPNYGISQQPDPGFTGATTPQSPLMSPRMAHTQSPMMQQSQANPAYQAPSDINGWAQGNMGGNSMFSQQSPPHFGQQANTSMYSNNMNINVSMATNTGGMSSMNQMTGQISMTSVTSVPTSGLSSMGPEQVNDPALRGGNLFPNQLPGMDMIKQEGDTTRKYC

Structure (SMILES)	inhibition [1]	inhibition [2]
COc1cccc(CNc2nc(NCC3CC3)nc3ccsc23)c1OC	-3.78%	18.8%
Cc1c([N+](=O)[O-])cnc(Sc2ccccc2)c1[N+](=O)[O-]	3.41%	16.7%
Nc1ccc(OC(=O)Nc2ccc(O)cc2)cc1	31.8%	73.7% (active)
CCC(C(=O)NCc1ccc(F)cc1)n1nc(C)n2c(cc3occc32)c1=O (configuration not stated)	-13.4%	-6.88%
CCCc1ncc(CN2CCC(C(=O)Nc3cccc(-c4cscn4)c3)CC2)cn1	12.2%	15.5%
COc1ccc(CN2C[C@H](Cc3ccccc3)[C@@H](CC(=O)Nc3ccccc3)C2=O)cc1	-10.9%	1.81%
O=C(Nc1nccs1)c1cc2c(s1)CCCCC2	0.43%	38.7%
O=[N+]([O-])c1cccc2c(N3CCCC3)ccnc12	11.7%	-23.4%
CC(=O)O[C@@H]1C[C@H]2C(C)(C)C(=O)C=C[C@]2(C)[C@H]2CC[C@@]3(C)[C@H](c4ccoc4)OC(=O)[C@H]4O[C@]43[C@@]21C	35.9% (active)	27%
Cc1cc(=O)oc2cc(OCC(=O)NC3CCCC3)ccc12	-12.6%	-25.6%
O=C(CCl)Nc1ccc(-c2ccccc2)cc1	32.4%	65.6% (active)
O=C(CCCN1C(=O)/C(=C/c2ccccc2)SC1=S)NCCCn1ccnc1	35.9% (active)	26.1%
O=C(c1ccc(S(=O)(=O)NCc2ccco2)cc1)N1CCN(Cc2ccc3c(c2)OCO3)CC1	-2.59%	3.12%
O=C(CSc1nc2[nH]c(=O)[nH]c(=O)c2s1)Nc1cccc(F)c1	0.35%	-0.5%
O=C(CCCN1C(=O)/C(=C/c2cccc(Br)c2)SC1=S)NCCCN1CCOCC1	32.1%	10.6%
CC(=O)c1cccc(NC(=O)Nc2ccc(C(=O)N3CCOCC3)cc2)c1	-8.69%	17.1%
